Most compounds without a hit are left out; they make up all but 7.4% or so of the library.
FLuc modulator = qHTS profiling assay for firefly luciferase inhibitor/activator using purifed enzyme and Km concentrations of substrates (counterscreen for miR-21 project); Luciferin 4-monooxygenase (Photinus pyralis), P08659; purified FLuc, Km substrates, luminescence inhibition; Potency, µM (titrated, usually from 57.5 µM), without a hit: at the top dose activity change, negative = inhibition, hits mostly inhibitors; actives 6.9% (n = 360,000); AID 588342, 2011;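 further: plate controls were vehicle for no effect and reference inhibitor for full effect; nearly all actives have a fitted effect of over 55% in size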
Target sequence (P08659 whole entry, looked up): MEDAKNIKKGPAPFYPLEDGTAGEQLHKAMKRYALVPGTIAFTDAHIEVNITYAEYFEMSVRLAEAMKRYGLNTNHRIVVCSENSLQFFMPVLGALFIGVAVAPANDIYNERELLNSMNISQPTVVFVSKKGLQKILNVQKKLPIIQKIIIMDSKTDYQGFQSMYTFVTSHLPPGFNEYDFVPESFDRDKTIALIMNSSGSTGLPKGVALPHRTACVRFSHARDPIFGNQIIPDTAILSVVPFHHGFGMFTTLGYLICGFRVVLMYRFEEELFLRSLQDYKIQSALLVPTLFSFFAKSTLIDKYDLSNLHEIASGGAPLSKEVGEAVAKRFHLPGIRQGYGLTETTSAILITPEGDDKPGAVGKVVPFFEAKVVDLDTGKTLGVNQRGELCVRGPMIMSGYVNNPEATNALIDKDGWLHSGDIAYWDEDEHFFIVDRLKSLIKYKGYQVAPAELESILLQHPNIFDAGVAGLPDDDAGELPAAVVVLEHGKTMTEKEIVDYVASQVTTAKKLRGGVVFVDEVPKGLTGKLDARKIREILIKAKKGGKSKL
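Purified P. pyralis luciferase, 10 nM final, with Km-level 10 uM D-luciferin and 10 uM ATP in 50 mM Tris acetate pH 7.5, 10 mM Mg acetate, 0.01% Tween-20, 0.05% BSA; 6-point qHTS titration about 60 µM downward; luminescence read.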
ELG1 genotoxic = qHTS screen for small molecules that induce genotoxicity in human embryonic kidney (HEK293T) cells expressing luciferase-tagged ELG1; HEK293T ELG1-luciferase reporter, luminescence, 16 h; Potency, µM (series often up to 46 µM), inactives show top-dose activity change, positive = activation, usual class: activators; actives 1.3% (n = 330,000); AID 504466, 2011; further: % of control where 0% means no effect; nearly all actives have a fitted effect of over 60% in size
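ELG1-luciferase HEK293T cells, 2,000/well; compound pinned in; 16 hr, 37 °C, 5% CO2; ONE-Glo, 30 min RT; luminescence on CCD imager.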
SMN2 splice up = qHTS Assay for Enhancers of SMN2 Splice Variant Expression; actives 2.8% (n = 210,000); Potency, µM (titrated, usually from 46.1 µM), without a hit: at the top dose activity change, positive = activation, hits mostly activators; HEK293 SMN2-luciferase splicing reporter, luminescence, 30-36 h; further: % of control where 0% means no effect; nearly all actives have a fitted effect of over 55% in size
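HEK293 cells carry an SMN2 minigene-luciferase reporter in which exon 7 inclusion puts luciferase in frame. Cells were seeded at 2000 cells/well, attached for 10-12 hours, then exposed to compounds for 30-36 hours at 37C before ONE-Glo luminescence.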
NPC1 promoter act = qHTS Assay for NPC1 Promoter Activators | Huh7 NPC1 promoter luciferase reporter, 24 h | Potency, µM (doses to about 9.22 µM), for the others: at the top dose activation, usual class: activators | actives 2.4% (n = 320,000) | AID 485313, 2010; further: % of control where 0% means no effect; nearly all actives have a fitted effect of over 60% in size
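Readout is luciferase luminescence, reflecting NPC1 promoter activation in stably transfected Huh7 cells after 24 h compound exposure at 37 °C in reduced-serum medium with 10% FBS.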
Rab9 prom act = qHTS Assay for Rab9 Promoter Activators. actives 2.8% (n = 320,000). Potency, µM (titrated, usually from 9.22 µM), for inactives: at the highest dose activation, negative = inhibition, usual class: activators. Huh7 Rab9 promoter-luciferase reporter, luminescence, 24 h; further: % of control where 0% means no effect; nearly all actives have a fitted effect of over 60% in size
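Promoter activation is measured as luciferase luminescence in Huh7 cells stably transfected with a Rab9 promoter–luciferase construct, following 24 h compound exposure at 37 °C and 10 min reagent incubation at ambient temperature.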
Numbers without * were called inactive; ? = inconclusive; nt = not tested or not shown; [ ] = another dose, or the depositor's remark. The call rests on the fitted dose curve; in most records, active means well fitted curve in the direction sought with a large enough effect; inconclusive means small, poorly fitted or top-dose-only effect, or another doubt; inactive means no such curve, though single readings can be large; an effect the other way counts as inactive or inconclusive. Potency means the concentration at half of the fitted maximal effect.

SMILES	FLuc modulator	ELG1 genotoxic	SMN2 splice up	NPC1 promoter act	Rab9 prom act
O=C(Nc1ccc(Br)cc1)c1cnc[nH]1	23.9µM*	?	nt	?	3.55µM*
CC(=O)Nc1ccc(S(=O)(=O)Nc2nc3ccc(C)cc3s2)cc1	-1.7%	4.2%	-1.2%	-4.3%	-1.5%
O=C(COc1ccc2c(c1)OCO2)Nc1ccc(Cl)cn1	13.5µM*	?	nt	2µM*	3.55µM*
O=C(CCN1C(=O)/C(=C/c2ccc(Cl)cc2)SC1=S)Nc1cccnc1	-0.6%	-2.4%	nt	3.4%	-6.3%
O=C(NNC(=O)c1cccc(C(F)(F)F)c1)c1ccncc1	-10.8%	2.1%	nt	0.6%	-3.8%
CCOc1ccc(Nc2nc(N)nc(CSC(=S)N3CCOCC3)n2)cc1	?	5.0%	nt	2.82µM*	29.4%
Cc1noc(C)c1C(=O)N1CCC2(CC1)CN(c1ccccc1)C2	nt	nt	-31.4%	nt	nt
CC(Cc1ccccc1)NC(=O)c1ccc([N+](=O)[O-])cc1 (configuration not stated)	12µM*	?	14.1µM*	2.82µM*	1.78µM*
CC(C)(C)c1ccc(NC(=O)COC(=O)c2ccc3ncsc3c2)cc1	-16.6%	-0.1%	nt	7.0%[1.84 µM]	20.5%
CCCSc1nnc(CNS(=O)(=O)c2ccc(C)cc2)n1C	2.6%	-4.7%	nt	1.5%	4.4%
N#CCC(=O)N/N=C/c1cn(Cc2ccc(Cl)c(Cl)c2)c2ccccc12	-1.1%	9.7%	nt	-1.2%	-4.2%
Clc1ccccc1CSc1cc2c(nn1)-c1ccccc1CC2	5.36µM*	?	20µM*	?	2.51µM*
Brc1ccccc1-n1nnc(-c2cccnc2)n1	16.9µM*	10.1%	nt	?	?
CCC(=O)Nc1nnc(SCC(=O)Nc2ccc3c(c2)OCCO3)s1	-18.2%	3.3%	nt	-0.8%	nt
COc1ccc2[nH]c(C(=O)N3CCC(CO)(Cc4cccc(C(F)(F)F)c4)CC3)c(C)c2c1	10.3%	-7.3%	nt	-1.4%	-1.1%
O=C(c1ccco1)N1CCc2ccccc21	?	?	73.4%	?	?
CC(C)(C)c1ccc(C(=O)Nc2ccc(CN3CCS(=O)(=O)CC3)cc2)cc1	9.53µM*	-1.0%	nt	-17.4%	-31.1%
O=C(Nc1nc2ccccc2[nH]1)c1cc2ccccc2o1	1.35µM*	2.31µM*	4.47µM*	2.24µM*	1.12µM*
Cc1nn(-c2ccc(N3CCOCC3)nn2)c(C)c1CCC(=O)Nc1ccccc1	?	3.0%	nt	13.3%	11.3%
Cc1c(/C=N/NC(=O)c2cccnc2)c2ccccn2c1C(=O)c1ccc(F)cc1	15.1µM*	-10.5%	-23.7%	-1.8%	-3.1%
c1cncc(Nc2nc(-c3cccs3)cs2)c1	19µM*	9.2µM*	11.2µM*	?	3.16µM*
Cc1cccc(NC(=S)NCCc2ccccc2)c1C	-0.3%	-4.8%	nt	1.3%	3.3%
COc1cc(N=Nc2ccccc2C(=O)O)ccc1O	?	1.3%	nt	0.3%	-9.8%
Cc1cc(OCC(=O)Nc2ccc3c(c2)OCCO3)cc(C)c1Cl	?	0.6%	10.2%	3.5%	1.1%
COc1ccccc1NC(=O)CCCC(=O)OCC(=O)c1ccc(F)cc1	-15.5%	-2.7%	nt	-5.7%	-6.2%
SMILES	FLuc modulator	ELG1 genotoxic	SMN2 splice up	NPC1 promoter act	Rab9 prom act
COC(=O)c1ccccc1NC(=O)COC(=O)c1ccco1	5.9%	-0.1%	-27.1%	-2.9%	-1.2%
CCCc1cc(=O)[nH]c(SCC(=O)Nc2sc3c(c2C#N)CCC(C)C3)n1 (configuration not stated)	26.9µM*	3.5%	-17.0%	-2.9%	-1.9%
c1ccc(N2CC3CCc4ccccc4C3=N2)cc1 (configuration not stated)	8.49µM*	?	nt	?	3.16µM*
Nc1nnc(CC(=O)N/N=C/c2cccc(OCCOc3ccccc3)c2)s1	3.8%	-0.3%	10µM*	?	3.16µM*
Cc1cccc(N2C(=O)CSC23C(=O)N(CC(=O)NCc2ccccc2Cl)c2ccccc23)c1 (configuration not stated)	-3.7%	nt	nt	nt	nt
CCOC(=O)c1cccc(NC(=O)CCc2nnc3ccc(N4CCCCC4)nn23)c1	2.0%	-0.3%	nt	-2.5%	-2.6%
O=C(Nc1cccnc1)c1cnn2c1NC(=C1CC1)C=C2C(F)F	-0.7%	nt	nt	nt	nt
CC(C)(C)c1ccc(C(=O)Nc2ccc(S(=O)(=O)Nc3cnc4ccccc4n3)cc2)cc1	13.5µM*	3.4%	nt	1.1%	-0.1%[1.84 µM]
Cc1cc(C)nc(NC(=S)NC(=O)c2ccccc2)n1	0.6%	3.5%	nt	?	?
CC(C)(C=O)C1=CC(=O)c2ccccc2C1=O	?	-7.5%	-15.5%	-30.4%	-34.0%
N/C(Cc1cccc2ccccc12)=N\OC(=O)c1cccs1	-3.8%	-0.7%	-0.5%	-1.2%	7.8%
COc1ccc(/C=C/C(=O)c2ccc(O)cc2)cc1COc1ccc(F)cc1	15.1µM*	-1.1%	nt	-2.4%	2.5%
Cc1nc(-c2ccc(NC(=O)C3CCCCC3)cc2)cs1	2.13µM*	2.31µM*	25.1µM*	3.16µM*	2.82µM*
Cc1oc(-c2cccc(C(F)(F)F)c2)nc1CN1CCOCC1	26.9µM*	?	nt	13.0%	?
CN(CC(=O)Nc1ccccc1Br)C(=O)c1n[nH]c2ccccc12	-1.4%	-6.5%	nt	1.4%	4.4%
Cc1ccc(OCC(=O)N2CCc3ccccc32)cc1	2.69µM*	16.4µM*	14.1µM*	2.82µM*	3.55µM*
COc1cccc(CN(Cc2ccco2)c2cnc(S(C)(=O)=O)nc2C(=O)Nc2cccc(Cl)c2C)c1	-6.2%	nt	nt	nt	nt
CC(=O)Nc1cccc(OCC(=O)Nc2ccccc2)c1	?	10.3µM*	22.4µM*	3.55µM*	3.16µM*
COc1ccc(C(=O)NCCNc2ccccc2[N+](=O)[O-])cc1	4.78µM*	11.6µM*	11.2µM*	1.58µM*	0.631µM*
CCCc1ccc(S(=O)(=O)N2CCC(c3nnc(-c4cccc(C)c4)o3)CC2)cc1	-18.6%	nt	-30.0%	nt	nt
Cc1cc(NC(=O)c2ccc3nc(-c4ccccc4)c(-c4ccccc4)nc3c2)no1	0.2%	10.7%	18.7%	-7.1%	-8.3%
COc1ccccc1OCc1nnc(SCC(=O)Nc2ccc(N3CCOCC3)cc2)n1C	12µM*	0.7%	nt	4.4%	15.9%
Cc1ccc(C(=O)N2c3ccc(C)cc3C(C)(c3ccccc3)CC2(C)C)cc1 (configuration not stated)	-4.5%	nt	-27.4%	nt	nt
COc1ccc(-c2cc(C(=O)NCC3CCCO3)c3cc(C)ccc3n2)cc1 (configuration not stated)	2.13µM*	3.1%	?	15.8%	20.6%
CCCOc1ccc(OCCSc2nnc(N)s2)cc1	4.78µM*	12.6µM*	?	?	?
C=CCN(CC=C)CCOc1cc(C)ccc1[N+](=O)[O-]	4.2%	-1.7%	-2.2%	-1.7%	2.4%

Screens deposited in PubChem BioAssay by National Center for Advancing Translational Sciences (NCATS).
